# Source: PubChem BioAssay (NCI)
# Compounds without any hit were thinned out: in the full panel of roughly 83,000, 20% have a hit.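 For each line, cells grew in 96-well plates with the test compound present at a single concentration for 48 hours.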 Active and inactive are the calls of the source. Rule for the calls: active = growth percent below 10; inactive = the rest.
# System: MDA-MB-468 breast
# Assay: NCI-60 one-dose screen, 48 h (100 = growth as untreated, 0 = no growth, -100 = all killed)
# Conditions: 10 µM unless noted
row,SMILES,growth
1,O=C(COc1ccc(/C=C2\C(=O)Nc3ccc(Cl)cc32)cc1)Nc1ccc(Cl)cc1,87.6% (inactive)
2,C=C(C)[C@@H]1CC[C@]2(C(=O)OC)CC[C@]3(C)[C@H](CC[C@@H]4[C@@]5(C)C/C(=C/c6ccc(OC)cc6)C(=O)C(C)(C)[C@@H]5CC[C@]43C)[C@@H]12,76% (inactive)
3,CC(C)NC(=O)OCc1c(COC(=O)NC(C)C)c(-c2ccc(Cl)c(Cl)c2)n2c1SCC2,-73.9% (active)
4,Cc1c2c(cc[n+]1Cc1ccccc1)c1ccc(OCC3CCCCC3)cc1n2CC1CCCCC1,-86.6% (active)
5,OCC(CO)(CCl)CCl,107% (inactive)
6,CC(=O)c1c(O)c(C)c(O)c2c1OC1=CC(=O)/C(=C(/C)N)C(=O)C12C (stereo not given),74.6% (inactive)
7,COc1ccccc1-n1cc(C#N)c(N)c1C(=O)c1ccc(C)cc1,46.2% (inactive)
8,Nc1ccc(S(=O)(=O)c2ccc(Cl)cc2)cc1,91.7% (inactive)
9,CN1CCN(c2ccc(OC(F)(F)F)c(Nc3ncc4c(n3)-c3c(c(C(N)=O)nn3CCO)CC4)c2)CC1,9.13% (active)
10,CCC(C)(C)c1cc(O)c(C(C)(C)CC)cc1O,-2.33% (active)
11,COC(=O)[C@H](C)NC(=O)NC(=O)NC(=O)CI,70.2% (inactive)
12,CN1CCC(=C(c2ccccc2)c2ccccc2)C(c2ccccc2)C1 (stereo not given),87.6% (inactive)
13,CCN(CC)c1nc(SCC(=O)Nc2nc3ccc(C)cc3s2)nc(-c2ccccc2)c1C#N,86.7% (inactive)
14,CN1C(=O)N(C)C2C1NN=c1s/c(=C\c3ccc(F)cc3)c(=O)n12 (stereo not given),-11.4% (active)
15,NC(Cc1ccc(O)c([N+](=O)[O-])c1)C(=O)O (stereo not given),101% (inactive)
16,CON=C1C[C@]2(C[C@@H]3C[C@@H](C/C=C(\C)C[C@@H](C)/C=C/C=C4\CO[C@@H]5[C@H](O)C(C)=C[C@@H](C(=O)O3)[C@]45O)O2)O[C@H](/C(C)=C/C(C)C)[C@H]1C,49% (inactive)
17,NC(N)=N/N=C(/c1ccccc1)c1ccc(F)cc1,14.9% (inactive)
18,O=C(COc1cccc2cccnc12)Nc1ccc(C(=O)/C=C/c2ccc(Cl)cc2)cc1,89.3% (inactive)
19,C=CCN(/C=C1/C(=O)O[C@H](COC)[C@@]2(C)C1=C(O)C(=O)C1=C2[C@H](OC(C)=O)C[C@]2(C)C(=O)CC[C@@H]12)CC=C,-32.2% (active)
20,NC(=O)CC(NC(=O)COc1ccc(Cl)cc1Cl)C(=O)O (stereo not given),108% (inactive)

row,SMILES,growth
1,CNC(=O)c1ccc(Nc2ncc(C(F)(F)F)c(NCc3nccnc3N(C)S(C)(=O)=O)n2)cc1,-50.1% (active)
2,COc1ccc(-c2n/c(=C\c3c(O)[nH]c4ccccc34)cc3c2=Nc2ccccc2-3)cc1,-48% (active)
3,O=C(Nc1ccc(-n2cc(-c3ccncc3)c(-c3ccc(O)c(Cl)c3)n2)cc1)Nc1cc(C(F)(F)F)cc(C(F)(F)F)c1,37.1% (inactive)
4,C[C@@H]1CCCCCCCCC[C@H](O)C(=O)C[C@@H](SC[C@@H](O)C(=O)O)C(=O)O1,104% (inactive)
5,COC(=O)C1=C(C)C(=O)CC1,110% (inactive)
6,Clc1cccc(Cl)c1C(Nc1nc2ccccc2s1)Nc1nc2ccccc2s1,72.3% (inactive)
7,O=C(NCCNC(=O)c1ccc(Cl)cc1Cl)c1ccc(Cl)cc1Cl,104% (inactive)
8,COc1cccc(/C=C/C(=O)c2c(C)nc3ccccc3c2/C=C/c2ccccc2)c1OC,43.3% (inactive)
9,CC(C)c1ccccc1NC(=O)N1CCC(C(C)C)CC1,99.8% (inactive)
10,N#CC1=C(Nc2ccccc2Cl)SC(c2ccccc2O)NC1=O (stereo not given),122% (inactive)
11,COc1cc(C(=O)Nc2ccc(-c3nc4ccccc4[nH]3)cc2)cc(OC)c1OC,6.62% (active)
12,Cc1cc[n+](CCCCCCCCCC[n+]2ccc(C)cc2)cc1,6.78% (active)
13,O=C1CCN(Cc2ccccc2)C(=S)N1,110% (inactive)
14,O=C(Nc1cccc(Cn2c(=O)[nH]c3ccc(Oc4ncccn4)cc3c2=O)c1)c1cccc(Cl)c1,18.6% (inactive)
15,COc1ccc(C(=O)CSc2nc(-c3cc(OC)ccc3OC)cc(-c3ccc(OC)cc3)c2C#N)cc1,105% (inactive)
16,CCCCCCCCCCCCCCCC[N+]1(C)CCCC1c1cccnc1 (stereo not given),-15.8% (active)
17,COc1ccc(-c2onc(N)c2-c2cc(OC)c3c(c2)OCO3)cc1,-29.2% (active)
18,Sc1cccc2cccnc12,30% (inactive)
19,Cc1ccc2[nH]c3nc4cccnc4c(C)c3c2c1,-35% (active)
20,CC(C)(C)c1cc(/C=N\NC(=O)/C=C/C=C/c2ccc3c(c2)OCO3)c(O)c(C(C)(C)C)c1,70.7% (inactive)
